Screens deposited in PubChem BioAssay by National Center for Advancing Translational Sciences (NCATS).
ELG1 DNA repair: inhibitors of ELG1-dependent DNA repair in HEK293T cells; 2.3% of 330,000 active; AID 504467; HEK293T ELG1-luciferase reporter, luminescence, 16 h; DNA damage induced by 5-fluorouridine; Potency, µM (doses to about 46.1 µM), for inactives: at the highest dose activity change, negative = inhibition, actives largely listed as inhibitors; also: potency is read from the fitted curve at half-maximal effect; nearly all actives have a fitted effect of over 55% in size
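In this reporter screen, reduction of luminescence relative to DMSO vehicle indicated activity. Compounds and 5-fluorouridine were added together to 2,000 cells per well, incubated for 16 hr at 37 °C, then developed with ONE-Glo.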
Giardia kill: Giardia lamblia killing. Giardia lamblia trophozoite viability. AID 540267. activity change, % at 7.66 µM, hits read low. 0.15% of 340,000 active; in the data active = activity change below about -80%; inconclusive = between about -30% and that limit;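 also: parasites exposed to compound for two days anaerobically before the ATP read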
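Media and compound were dispensed first, then trophozoites at 100 cells/well; plates sat 48 hrs at 37 deg C without oxygen before ATP luminescence reagent was added and read after 15-30 min at room temperature.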
TDP1 cell noCPT: qHTS for Inhibitors of human tyrosyl-DNA phosphodiesterase 1 (TDP1): qHTS in cells in absence of CPT; DT40 Tdp1-/- hTDP1 cells, no CPT, ATP luminescence, 48 h; Potency, µM (series often up to 46.2 µM), without a hit: at the highest dose activity change, negative = growth inhibition, usual class: inhibitors; 15% of 420,000 active; AID 686978, 2013; also: potency is read from the fitted curve at half-maximal effect; nearly all actives have a fitted effect of over 55% in size
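Growth of hTDP1-complemented DT40 Tdp1-knockout cells is measured by ATP luminescence after at least 48 hr compound exposure at 37 °C, with DMSO substituting for the 20 nM CPT used in the parallel screen.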
DT40 TDP1 CPT: DT40-hTDP1 cell growth loss with CPT; 12% of 420,000 active; AID 686979; chicken DT40 Tdp1-/-;hTDP1 cells + 20 nM CPT, ATP luminescence, 48 h; Potency, µM (top dose mostly 46.2 µM), without a hit: at the top dose activity change, negative = growth inhibition, most hits filed as inhibitors; also: potency is read from the fitted curve at half-maximal effect; nearly all actives have a fitted effect of over 55% in size
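Chicken DT40 Tdp1-/- cells complemented with human TDP1, 400 cells/well, exposed to compounds plus 20 nM camptothecin for at least 48 h at 37 C; viability read as ATP content by CellTiter-Glo luminescence.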
IL1B secr inh: inhibitors of inflammasome signaling (IL-1 beta secretion) | THP-1 LPS/ATP IL-1B secretion, AlphaLISA, 16 h; hits give low values | AID 743279 | activity change, % at 57.5 µM | 4.7% of 360,000 active; in the data active = activity change below about -50%; inconclusive = mostly about -30% to -49%
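Secreted IL-1B measured by AlphaLISA bead assay after 16 h compound exposure of THP-1 cells; compounds (final up to 57.5 uM) added 1 h before LPS (250 ng/mL) and ATP (1.25 mM) stimulation; lower signal means less secretion.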
TDP1 inh: TDP1 (human) enzyme inhibition. Potency, µM (top dose mostly 130 µM), for inactives: at the top dose activity change, negative = inhibition, usual class: inhibitors. 0.28% of 350,000 active. recombinant TDP1, AlphaScreen DNA substrate cleavage. Q9NUW8; also: potency is read from the fitted curve at half-maximal effect; nearly all actives have a fitted effect of over 40% in size
Target sequence (Q9NUW8 whole entry, looked up): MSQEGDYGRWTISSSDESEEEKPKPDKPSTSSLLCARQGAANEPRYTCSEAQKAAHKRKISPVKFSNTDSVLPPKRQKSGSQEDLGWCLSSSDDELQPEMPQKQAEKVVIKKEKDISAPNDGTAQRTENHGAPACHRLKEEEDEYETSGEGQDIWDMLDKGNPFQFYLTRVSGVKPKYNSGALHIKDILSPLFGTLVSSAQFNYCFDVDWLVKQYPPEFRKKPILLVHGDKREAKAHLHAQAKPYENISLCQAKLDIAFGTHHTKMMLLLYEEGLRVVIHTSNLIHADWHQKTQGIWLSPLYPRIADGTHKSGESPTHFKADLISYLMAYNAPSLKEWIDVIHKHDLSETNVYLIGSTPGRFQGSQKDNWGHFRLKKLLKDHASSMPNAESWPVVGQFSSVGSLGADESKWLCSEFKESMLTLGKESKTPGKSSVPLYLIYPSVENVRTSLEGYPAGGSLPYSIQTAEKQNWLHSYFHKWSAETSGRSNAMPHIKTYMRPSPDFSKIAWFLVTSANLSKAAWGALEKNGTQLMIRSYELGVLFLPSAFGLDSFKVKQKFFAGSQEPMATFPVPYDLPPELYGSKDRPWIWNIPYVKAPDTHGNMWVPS
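Compounds were preincubated with Tdp1 (1 nM final) for 15 min at room temperature before substrate (15 nM final) started a 5 min reaction; beads (10 ug/ml final) were then added for 10 min before AlphaScreen detection.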
* marks the source's active call; other numbers are inactive results; ? = inconclusive; . = no result shown; [ ] = remark or other dose. Rows were chosen to be rich in hits. Some 19% of all compounds tested hit in one or more screens of this group. Unless noted, calls follow the shape of the dose curve; as a rule, active = well fitted curve in the direction sought with a large enough effect; inconclusive = small, poorly fitted or top-dose-only effect, or another doubt; inactive = no such curve, though single readings can be large; an effect the other way counts as inactive or inconclusive. % is scaled to controls: 0 for no effect and ±100 for the full control effect.

SMILES | ELG1 DNA repair | Giardia kill | TDP1 cell noCPT | DT40 TDP1 CPT | IL1B secr inh | TDP1 inh
COc1cc2cc(CN(CCCN3CCOCC3)Cc3nnnn3Cc3ccccc3)c(=O)[nH]c2cc1OC | 5% | 3 | -5% | -2% | -1 | 2%
CN(CCO)S(=O)(=O)c1ccc2c(c1)C(=NO)c1cc(S(=O)(=O)N(C)CCO)ccc1-2 | -19% | 5 | 12µM* | -22% | -25 | -3%
COc1ccc(NC(=O)CSc2nc(O)cc(=O)n2-c2ccc(OC)cc2)cc1 | 5% | 6 | -9% | 6% | 5 | 5%
CCNc1cccc(S(=O)(=O)N2CCN(S(=O)(=O)c3ccc4c(c3)OCCO4)CC2)c1 | . | . | . | . | . | -5%
CCOC(=O)c1ccc(N2CCCCC2)c(NS(=O)(=O)c2ccc(C)cc2)c1 | ? | 11 | 21µM* | ? | 60 | 4%
O=C(c1cccc(F)c1)N1CCC[C@@]2(CCN(Cc3nccs3)C2)C1 | . | . | -17% | 2% | . | .
O=C(Nc1ccc2nc(-c3ccco3)c(-c3ccco3)nc2c1)N1CCCCCC1 | ? | -19 | 15µM* | 12µM* | ? | .
COCCNC(=O)c1ccc(CSCc2cccc(Cl)c2)o1 | 0% | -5 | ? | ? | -11 | .
Cc1ccc(C(CC(=O)N2CCNCC2)c2ccccc2)c(O)c1C (stereo unspecified) | 3% | 10 | ? | -27% | -14 | .
O=C(CCCc1ccccn1)c1ccc(-c2ccccc2)cc1 | . | -28 | ? | ? | -10 | .
CC(=O)Nc1ccc(S(=O)(=O)N2CCN=C2SCc2ccc([N+](=O)[O-])cc2)cc1 | ? | 12 | 7.3µM* | 12µM* | -28 | 5%
COc1ccc(OC)c(C2OCCC=CC2C)c1 (stereo unspecified) | . | . | . | . | . | 6%[21 µM]
O=C1[C@@H]2CSC(c3ccc(Cl)cc3)N2C(=O)N1c1ccccc1 (stereo partly specified) | . | . | -28% | 2% | . | -9%
CCN(CC)S(=O)(=O)c1ccc2c(c1)N(CC(=O)N1CCN(c3ccc(OC)cc3)CC1)C(=O)CO2 | . | . | ? | 21µM* | . | 2%
Cc1ccc(OCCn2c(Br)nc3c2c(=O)n(C)c(=O)n3C)cc1 | 5.2µM* | 7 | 18µM* | 12µM* | -7 | 2%
CCOC(=O)c1c(NC(=O)c2cc(-c3ccc(Cl)cc3)on2)sc(C)c1C | . | . | -14% | -2% | . | 4%
Nc1cc(Cl)ccc1C(=O)OCC(=O)NCc1cccs1 | ? | -8 | ? | ? | -85* | -7%
N#CCCn1c(=O)c(-c2cc(F)cc(F)c2)nc2cnc(N3CCOCC3)nc21 | . | . | 4% | 6% | . | .
CCC(C)NC(=O)c1ccc2nc(-c3cccs3)c(-c3cccs3)nc2c1 (stereo unspecified) | . | 28 | 13µM* | 10µM* | . | -2%
O=C(Nc1nc(-c2ccccn2)cs1)C1CC(=O)N(c2ccc3c(c2)OCCO3)C1 (stereo unspecified) | ? | 20 | 16µM* | 26µM* | 23 | 3%
CCc1ccc(NC(=O)CCc2c(C)nc3nc(-c4cc(OC)cc(OC)c4)nn3c2C)cc1 | . | . | 4% | -8% | . | 2%
O=C(c1cc(C2CC2)nn1-c1ccccc1)N1CCN(S(=O)(=O)c2ccccc2)CC1 | -18% | 11 | 16µM* | ? | -14 | 1%
C[C@@H]1CN([C@H](C)CO)C(=O)c2cc(NC(=O)Nc3ccc(F)cc3)ccc2O[C@@H](C)CCCCO[C@H]1CN(C)S(=O)(=O)c1cccs1 | . | . | 26µM* | ? | ? | .
CCOc1ccc(-c2[nH]nc3c2C(c2cccnc2)C(C#N)=C(N)O3)cc1 (stereo unspecified) | ? | 1 | 0% | -2% | -18 | 6%
Cc1cc(C)c2c(n1)sc1c(O)cc(=O)[nH]c12 | 8% | 11 | -11% | 12% | 6 | 22µM*
SMILES | ELG1 DNA repair | Giardia kill | TDP1 cell noCPT | DT40 TDP1 CPT | IL1B secr inh | TDP1 inh
CC(=O)c1cccc(NC(=O)COC(=O)c2n[nH]c3ccccc23)c1 | -9% | 3 | ? | -19% | 23 | -3%
C=CCC1(CC=C)CCCN1C(=O)C1CCC(=O)N(CCc2ccc(Cl)cc2)C1 (stereo unspecified) | -14% | 1 | 13µM* | 18µM* | 0 | 1%
Cc1csc(-c2coc3cc(O)cc(C)c3c2=O)n1 | ? | -7 | ? | 16µM* | 20 | -2%
CCCN1C(=O)/C(=C/c2ccc(C)o2)SC1=Nc1ccc(OC)cc1 | ? | 10 | 8.2µM* | 9.2µM* | -12 | 9%
CCOC(=O)c1c(-c2ccccc2)oc2ccc(OC)cc12 | 0% | ? | ? | -5% | 16 | -11%
CCN(CC)CCNC(=O)CNC(=O)c1nn(-c2ccc(OC)c(OC)c2)c(=O)c2ccccc12 | 14% | 4 | -2% | -1% | 22 | .
CO[C@H]1COC(=O)[C@@H](C)COC(=O)[C@H](C)NC(=O)C/C=C\[C@H]1C | . | . | . | . | . | 6%[21 µM]
Cn1c(=O)c2c(ncn2Cc2ccc(Cl)c(Cl)c2)n(C)c1=O | ? | -7 | 12µM* | 23µM* | -13 | 0%
CCOc1ccc2nc(N3CCCC(C(=O)NCCc4ccc(C)cc4)C3)sc2c1 (stereo unspecified) | . | . | 15µM* | 12µM* | . | -5%
CCOC(=O)c1ccc2[nH]c(CSc3nnc(-c4cccc(F)c4)n3C)cc(=O)c2c1 | . | . | 2% | 2% | . | 5%
CCC(=O)Nc1ccc(CC)cc1-c1nc2ccccc2n(CC(=O)c2ccc(OC)cc2)c1=O | . | . | -25% | -24% | . | 3%
Cc1ccc(CC(=O)Nc2c(C(=O)N3CCN(c4ccccc4)CC3)oc3ccccc23)cc1 | . | . | ? | 23µM* | . | 9%
COCc1ccc(-c2c(-c3ccc(OC)cc3)oc(=O)c3cc(OC)c(OC)cc23)cc1 | -8% | 6 | 23µM* | ? | 28 | -9%
COc1cc(-c2nnc(NC(=O)CS(=O)(=O)c3ccc(C)cc3)o2)cc(OC)c1OC | 13% | -12 | -1% | -2% | 13 | 4%
C=CCc1cccc(CNc2nc3ccccc3n2CCC)c1O | -17% | 2 | 23µM* | ? | ? | 2%
COc1ccc(-c2nc(CSc3nc4ncccc4[nH]3)c(C)o2)cc1OC | . | . | 21µM* | ? | . | 4%
CCN1C(=O)C(Cc2nc3ccccc3c(=O)n2-c2ccccc2)c2cc(Br)ccc21 (stereo unspecified) | . | . | 5.8µM* | 5.8µM* | . | 0%
Cc1ccc(-n2c(Cc3ccccc3)nnc2SCc2nc(-c3cccs3)no2)cc1 | . | . | ? | ? | . | 4%
CN(C)c1ccc(NC(=S)Nc2ccc3c(c2)c(=O)n(C)n3-c2ccc(C(C)(C)C)cc2)cc1 | . | . | 12µM* | 21µM* | 5 | .
